KDM5B inh = KDM5B demethylase inhibition; Q9UGL1; KDM5B demethylase, FDH-coupled NADH fluorescence (FDH is formaldehyde dehydrogenase); Potency, µM (highest dose often 57.7 µM), actives largely listed as inhibitors; 220,000 compounds, 2.6% hits; AID 1347165; active = well fitted inhibition curve with a large enough effect; inconclusive = small, poorly fitted or top-dose-only effect; inactive = no such curve, though single readings can be large or run the other way; note: potency is the fitted concentration of half-maximal effect; 0% is about no effect; nearly all actives have a fitted effect of over 70% in size
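Inhibition is measured as reduced NADH fluorescence generation from FDH coupling to formaldehyde release. Truncated KDM5BΔAP at 200 nM final acts on H3K4me3 peptide (12.5 µM in substrate mix) in pH 7.5 HEPES buffer with Tween-20, 30 min, room temperature.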
IP6K1 inh = IP6K1 kinase inhibition; activity change, % (series mostly up to about 58 µM); IP6K1 kinase, ADP-Glo luminescence, 2 h; active compounds read low; 140,000 compounds, 0.81% hits; Q92551; in the data active = activity change below about -25%; note: % is set by controls: 0 for no effect and ±100 for the full control effect
Target sequence (Q92551 whole entry, looked up): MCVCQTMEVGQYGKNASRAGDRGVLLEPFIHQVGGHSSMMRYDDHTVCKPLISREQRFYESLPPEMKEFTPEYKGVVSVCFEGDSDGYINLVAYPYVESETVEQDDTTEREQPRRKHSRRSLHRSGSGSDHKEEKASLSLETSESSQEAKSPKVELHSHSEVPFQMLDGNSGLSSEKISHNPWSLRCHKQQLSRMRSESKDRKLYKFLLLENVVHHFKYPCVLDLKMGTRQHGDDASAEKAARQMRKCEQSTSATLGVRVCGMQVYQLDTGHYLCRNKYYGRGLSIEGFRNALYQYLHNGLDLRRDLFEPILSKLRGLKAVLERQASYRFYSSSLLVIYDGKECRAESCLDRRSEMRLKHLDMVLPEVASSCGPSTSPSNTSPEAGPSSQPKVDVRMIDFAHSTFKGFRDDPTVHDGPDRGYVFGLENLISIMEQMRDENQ
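ADP-Glo luminescence measures ADP made by human IP6K1 during a 2 h RT reaction with ATP/IP6 (mix at 1.3 mM/130 uM); top library doses 57.5 and 19.1 uM final.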
An asterisk follows results filed as active. Rows were chosen to be rich in hits. Some 2.8% of all compounds tested hit in one or more screens of this group.

Cc1nn(C)c(C)c1S(=O)(=O)N1CC[C@@H]2COCCN(C)[C@@H]2C1 was read as IP6K1 inh 18.
For Cc1occc1C(=O)N[C@@H]1CN(c2ncccn2)C[C@H]1CO the results were KDM5B inh inconclusive and IP6K1 inh 2.
`COc1ccccc1C(=O)N1CC(Oc2cccc(-c3nc(-c4ccccc4)no3)c2)C1` gave KDM5B inh 22µM* and IP6K1 inh -3.
For COc1cccc(-c2nc3cnccn3c2NCCC(=O)Nc2ccc(F)cc2C)c1 the results were KDM5B inh 28µM* and IP6K1 inh 18.
Screening CCn1ccnc1CN(C)c1ccc(-c2nc(C3CC3)no2)cn1 returned KDM5B inh inconclusive and IP6K1 inh 17.
Screening O=C(Nc1ccc(Cl)cc1)c1ccc(Cn2ccn3nc4c(c3c2=O)CCCC4)cc1 returned KDM5B inh inactive and IP6K1 inh 18.
`CC1CCN(CC2CCCN(C(=O)Cc3cccs3)CC2)CC1` (configuration not stated) gave IP6K1 inh -5.
`C1=C(c2nc(-c3ccc(N4CCOCC4)cc3)cc3c2ccn3Cc2cccnc2)CCOC1` gave KDM5B inh 28µM* and IP6K1 inh 1.
`COc1ccc(NC(=O)CCc2cc3cc(C)ccc3[nH]c2=O)c(OC)c1` gave KDM5B inh inactive and IP6K1 inh 6.
For COc1ccc(F)cc1-c1ccc(CN2CCCCC2C(=O)NCCc2ccccn2)cc1 (configuration not stated) the results were IP6K1 inh 3.
For COCCNc1ncccc1-c1noc([C@@H]2CCCN2Cc2ccccn2)n1 the results were KDM5B inh 32µM* and IP6K1 inh -12.
`CNC(=O)C1CCN(c2nc3ccccc3nc2C(F)(F)F)CC1` gave KDM5B inh inactive and IP6K1 inh -20.
COc1cc(SC)ccc1C(=O)Nc1ccc(S(=O)(=O)Nc2nccc(C)n2)cc1 was read as KDM5B inh inactive and IP6K1 inh 1.
Screening COc1cccc(-c2ccc(C(=O)NCCNC(=O)c3cccc(Cl)c3)cc2)c1 returned IP6K1 inh 21.
O=C(NCc1ccc(F)cc1)C1CCCN(c2nccc(Nc3ccccc3F)n2)C1 (configuration not stated) was read as IP6K1 inh 6.
Cc1nc2ccc(C(=O)N3CC(=O)N(c4ccc(Cl)cc4)CC3C)cc2[nH]1 (configuration not stated) was read as KDM5B inh inactive and IP6K1 inh 8.
`CCn1ncc(NC(=O)Cn2ncc3cc(-c4cc(F)ccc4F)ccc32)n1` gave KDM5B inh 20µM* and IP6K1 inh 9.
For O=C(NCc1ccc(C(F)(F)F)cc1)C1CCCN(Cc2cccc(-c3cccs3)c2)C1 (configuration not stated) the results were IP6K1 inh -1.
Screening N#Cc1ccc(CN2C[C@@H]3C[C@H]2C(=O)N(Cc2ccccc2)c2ccccc2O3)cc1 returned KDM5B inh 28µM* and IP6K1 inh -18.
`O=C1NC(=NC2CCCCC2)C2(CCN(CC3CCCCC3)C2)N1c1cc(F)cc(F)c1` (configuration not stated) gave KDM5B inh inactive and IP6K1 inh 2.
Cc1ccc(-c2nnn(Cc3ncc(-c4ccccc4)o3)n2)cc1 was read as KDM5B inh inactive.
CC(C)NC(=O)C1CCC(=O)N1C1CCN(C(=O)Cc2ccc(Cl)cc2)CC1 (configuration not stated) was read as IP6K1 inh 19.
`COC(=O)C[C@@H]1CCN(C(=O)COc2ccccc2)C[C@@H]1CC1=NCCc2cc(OC)c(OC)cc21` gave KDM5B inh 25µM* and IP6K1 inh -1.
COc1cc(F)ccc1-c1cc(-c2c(C)noc2C)cc2c1C(=O)N(C)C2 was read as KDM5B inh 32µM* and IP6K1 inh 5.
For CCCN(C)C(=O)CCc1ccnc(N2CCOCC2)c1 the results were KDM5B inh 25µM* and IP6K1 inh -1.
Screening COc1ccc(C(=O)NCc2nnc3c(-c4nc(C)no4)cccn23)cc1 returned KDM5B inh 25µM* and IP6K1 inh 30.
`COc1ccc(-c2ccc3ncc(Nc4cc(F)ccc4OC)n3n2)cn1` gave KDM5B inh inactive and IP6K1 inh -15.
Screening COC(=O)CC(NC(=O)c1cccc(F)c1)c1ccc(OC)c(OC)c1 (configuration not stated) returned KDM5B inh inactive.
`CN(C)S(=O)(=O)N1CCC(Nc2cccnc2)C1` (configuration not stated) gave KDM5B inh 8.9µM* and IP6K1 inh 12.
Screening Cc1nnnn1CC(=O)NCc1cccnc1N(C)CCc1ccccn1 returned KDM5B inh inactive and IP6K1 inh 12.
Screening COCC(=O)n1nc(-c2ccco2)nc1NCc1ccccc1Cl returned KDM5B inh inactive and IP6K1 inh -3.
Screening CCN1CCN(c2ccc(-c3nc(CCCc4ccccc4)no3)cn2)CC1 returned KDM5B inh inconclusive and IP6K1 inh -5.
Screening O=C(N[C@H]1CO[C@H]2[C@@H]1OC[C@@H]2Nc1nccc(-c2ccccc2)n1)N1CCOCC1 returned KDM5B inh inconclusive and IP6K1 inh 0.
For Cc1cccc(-c2cccc(CN3CCC(NC(=O)c4cccc(Cl)c4)CC3)c2)c1 the results were IP6K1 inh 3.
Screening Fc1ccccc1-c1nc(NC2CCCCC2)c2ccccc2n1 returned KDM5B inh inactive.
For CCOc1ccccc1C(=O)NCC(=O)N1CCN(c2ccccn2)CC1 the results were KDM5B inh 28µM* and IP6K1 inh 6.
Screening CCN(CC)S(=O)(=O)c1ccc(-c2csc(=Nc3cccc(C(F)(F)F)c3)n2Cc2ccc3c(c2)OCO3)cc1 returned KDM5B inh inconclusive and IP6K1 inh -4.
`Cc1cccc2c1O[C@H]1[C@H](CO)CN(C(=O)CC(C)C)[C@@H]21` gave IP6K1 inh 10.
For c1ccc(CCc2nc3nccc(-c4ccc5c(c4)OCCCO5)n3n2)cc1 the results were KDM5B inh inconclusive and IP6K1 inh 2.
COC(=O)CC1Oc2ccc(Cl)cc2-n2cc(-c3ccccc3)nc21 (configuration not stated) was read as KDM5B inh inconclusive and IP6K1 inh 26.
O=C(O)Cn1ccc2cc(OCCc3cccc(-c4ccc(F)cc4F)c3)cnc21 was read as KDM5B inh 35µM* and IP6K1 inh -9.
For COc1ccc(CCN2C(=O)O[C@@H]3CN(c4nc(C)cc(C)n4)C[C@@H]32)cc1 the results were KDM5B inh 18µM* and IP6K1 inh 21.
Screening COCCCNC(=O)c1ccc2nnc(-c3cc[nH]c3)n2c1 returned IP6K1 inh -8.
O=C(NCc1ccc(F)cc1)c1nc(-c2ccc(Cl)cc2)c2ccccn12 was read as KDM5B inh 25µM* and IP6K1 inh 10.
Screening Cc1cc(-c2cc3c(cn2)CN(Cc2ccccc2F)CCN3)ccn1 returned KDM5B inh 35µM* and IP6K1 inh -7.
`COc1ccccc1-c1nc(C(=O)N2CCC(C#N)CC2)n2ccccc12` gave KDM5B inh 28µM* and IP6K1 inh 9.
`O=C1/C(=C/c2ccsc2)CCc2ccccc21` gave KDM5B inh inactive.
For CC(C)(C)c1ccc(NC(=O)O[C@@H]2CO[C@H]3[C@@H]2OC[C@@H]3Nc2nccc(-c3ccc4c(c3)OCO4)n2)cc1 the results were KDM5B inh 28µM* and IP6K1 inh -6.

High-throughput results from PubChem BioAssay.
